# Where “and” joins values, the source holds several entries; their conditions need not be identical. Equal values may be shown once. Results filed as inconclusive are left out. A number with no mark means an inactive call. Calls of active or inactive are those of the source. Calls follow the shape of the dose curve; as a rule, active = well fitted cell-killing curve with a large enough effect; inconclusive = small, poorly fitted or top-dose-only effect; inactive = no such curve, though single readings can be large or run the other way.
# Test: qHTS of pediatric cancer cell lines to identify multiple opportunities for drug repurposing: Primary screen for A673 cells (AID 1347092); also: nearly all actives have a fitted effect of over 45% in size
# Settings: A673 Ewing sarcoma viability, CellTiter-Glo ATP luminescence, 48 h; series mostly up to 46 µM; activity change, negative = cytotoxic: at the top concentration
# Source text: Drug repurposing or repositioning has been offered as a strategy for drug development in oncology programs. This approach has special potential for childhood cancers and other rare or orphan diseases, where the expected return on new drug development has been a disincentive to pharmaceuticals. […] In this project we exploit the poly-pharmacology of drugs to discover new indications via phenotypic screening of a panel of 19 well-characterized cell lines derived from solid tumors seen in children and adolescents. The goal is to identify approved drugs with previously unrecognized anticancer properties that has the potential to reveal new mechanisms and biological processes involved in carcinogenesis or drug resistance. We employed a titration-based paradigm (quantitative high-throughput screening or qHTS), where all compounds were tested at multiple concentrations for their effect on cell viability. Concentration-response curves (CRCs) were derived directly from the primary screen, and both potency and efficacy values were used to identify compounds with robust bioactivity profiles. We screened the NIH Chemical Genomics Center (NCGC) Pharmaceutical Collection (NPC) and Mechanism Interrogation Plate (MIPE) small molecule collections of approved and investigational compounds against these cell lines; and measured metabolically active cells after 48 hours of compound treatment as a proxy for cell viability. […] Assay Submitter: Nathalia J. Martinez, National Center for Advancing Translational Sciences, National Institutes of Health, Rockville, MD, USA; email: natalia.martinez@nih.gov. Shen, M et al. Quantitative high-throughput phenotypic screening of pediatric cancer cell lines identifies multiple opportunities for drug repurposing. Oncotarget 2017 Dec 19;9(4):4758-4772. PMID 29435139.
# The cells were obtained from University of North Carolina (UNC), Pediatric Preclinical Testing Program (PPT), and Coriell Institute (CI). qHTS cell viability assay: Cells were assayed in growth media at a density of 500-1,000 cells/well. Five microliters of cells were dispensed into 1,536-well, white, solid-bottom, TC-treated plates (Greiner Bio One) using a multidrop dispenser and incubated at 37 degrees C, 5% CO2, under a humidified atmosphere for 5 hours. Twenty-three nanoliters of compounds and controls (neutral control DMSO or positive control bortezomib at final concentration of 2.3 uM) were subsequently transferred by Kalypsys pintool. For primary screens, the MIPE collection was tested at 11-point dilutions (final concentrations range from 0.78 nM to 46 µM) and the NPC collection at 8-point dilutions (final concentrations range from 0.59 nM to 46 µM). Compounds tested in follow-up screens were assayed at 11-point dilutions. Cells were incubated for 48 hours, followed by addition of 3 uL of CellTiter-Glo (Promega). After a 15min incubation at room temperature, samples were analyzed for luminescence intensity using a ViewLux High-throughput CCD imager equipped with clear filters.
# % is scaled to controls: 0 for no effect and ±100 for the full control effect; potency is read from the fitted curve at half-maximal effect.
SMILES,Potency,"activity change, negative = cytotoxic"
CCC(=O)O[C@]1(C(=O)CCl)[C@@H](C)C[C@H]2[C@@H]3CCC4=CC(=O)C=C[C@]4(C)[C@@]3(F)[C@@H](O)C[C@@]21C,inactive,–
NS(=O)(=O)c1cc2c(cc1Cl)NC(C(Cl)Cl)NS2(=O)=O (stereo not given),inactive,–
CN1CCCC(n2nc(Cc3ccc(Cl)cc3)c3ccccc3c2=O)CC1 (stereo not given),0.935 µM (active),–
NC(N)=NC(N)=NCCc1ccccc1,8.41 µM (active) and 5.9 µM (active),–
CO[C@@]12[C@H](COC(N)=O)C3=C(C(=O)C(C)=C(N)C3=O)N1C[C@@H]1N[C@@H]12,1.33 µM (active) and 1.18 µM (active),–
Cc1cc(NS(=O)(=O)c2ccc(N)cc2)no1,inactive,–
CC1=CC(=O)c2ccccc2C1=O,13.3 µM (active) and 14.8 µM (active),–
O=C(O)CSCC(=O)NC1CCSC1=O (stereo not given),inactive,–
O=C(NCC1CN(c2ccc(N3CCOCC3=O)cc2)C(=O)O1)c1ccc(Cl)s1 (stereo not given),–,-8.91%
CCn1cc(C(=O)O)c(=O)c2cc(F)c(N3CCNCC3)cc21,inactive,–
C[C@]12C=CC(=O)C=C1CC[C@@H]1[C@@H]2C(=O)C[C@@]2(C)[C@H]1CC[C@]2(O)C(=O)CO,inactive,–
Cc1nnc(C(=O)NC(C)(C)c2nc(C(=O)NCc3ccc(F)cc3)c(O)c(=O)n2C)o1,inactive,–
CC1(C)[C@H](C(=O)O)N2C(=O)C[C@H]2S1(=O)=O,inactive,–
CCN(CC)CCn1c(=O)c(Cc2ccc(OC)cc2)nc2ccccc21,–,-6.69%
CCCCOc1ccc(CC(=O)NO)cc1,16.8 µM (active) and 2.96 µM (active),–
CN1CCN(c2c(F)cc3c(=O)c(C(=O)O)cn(CCF)c3c2F)CC1,inactive,–
C1CCC(C(CC2CCCCN2)C2CCCCC2)CC1 (stereo not given),10.6 µM (active) and 23.5 µM (active),–
CC1=C(C(=O)O)N2C(=O)[C@@H](NC(=O)C(N)c3ccccc3)[C@H]2SC1 (stereo not given in full),–,12.9%
CCCc1cc(C(N)=S)ccn1,inactive,–
CN(C)c1ccc(C(=C2C=CC(=[N+](C)C)C=C2)c2ccc(N(C)C)cc2)cc1,1.06 µM (active) and 93.5 nM (active),–

SMILES,Potency,"activity change, negative = cytotoxic"
O=C(O)c1cccnc1,–,-6.02%
CC1=NN(c2ccccc2)C(=O)C1,inactive,–
COC(=O)Nc1nc2ccc(S(=O)c3ccccc3)cc2[nH]1 (stereo not given),841 nM (active) and 9.35 µM (active),–
CCOc1cc(N)c(Cl)cc1C(=O)NCC1CN(Cc2ccc(F)cc2)CCO1 (stereo not given),inactive,–
O=C(O)c1cc(=O)[nH]c(=O)[nH]1,inactive,–
CCCCc1oc2ccc(NS(C)(=O)=O)cc2c1C(=O)c1ccc(OCCCN(CCCC)CCCC)cc1,1.18 µM (active),–
CC(C)OC(=O)C(C(=O)OC(C)C)=C1SC=CS1,–,-2.75%
CCn1cc(C(=O)O)c(=O)c2cc(F)c(N3CCNCC3)nc21,inactive,–
NC1(c2ccc(-c3nc4ccn5c(=O)[nH]nc5c4cc3-c3ccccc3)cc2)CCC1,14.8 µM (active) and 21.1 µM (active),–
CN(C)CCc1c[nH]c2ccc(CS(=O)(=O)N3CCCC3)cc12,inactive,–
COc1cc2nc(N3CCCN(C)CC3)nc(NC3CCN(Cc4ccccc4)CC3)c2cc1OC,3.72 µM (active),–
CN(C)CCc1c[nH]c2ccc(C[C@H]3COC(=O)N3)cc12,inactive,–
CS(=O)(=O)c1ccc([C@@H](O)[C@@H](CO)NC(=O)C(Cl)Cl)cc1,inactive,–
CCOCC(O)COc1ccc(NC(=O)CC[S+](C)C)cc1 (stereo not given),inactive,–
CC[C@H](NC(C)C)[C@H](O)c1ccc(O)c2[nH]c(=O)ccc12,inactive,–
NC(=O)N1c2ccccc2CC(=O)c2ccccc21,–,-29.1%
COc1cc([C@@H]2c3cc4c(cc3[C@H](O)[C@H]3COC(=O)[C@H]23)OCO4)cc(OC)c1OC,84.1 nM (active) and 1 nM (active),–
O=c1oc2c(O)c(O)cc3c(=O)oc4c(O)c(O)cc1c4c23,–,-8.75% [at 16.1 µM]
Cc1ccc(S(=O)(=O)N[C@@H](Cc2ccccc2)C(=O)CCl)cc1,14.8 µM (active),–
COc1ncnc(NS(=O)(=O)c2ccc(N)cc2)c1OC,–,-15%

# — PubChem BioAssay (NCATS)
